# Apoferritin bind – binds horse apoferritin like a general anesthetic; apoferritin/1-aminoanthracene competitive binding, fluorescence; 350,000 compounds, 0.074% hits; Potency, µM (series often up to 77.5 µM), most hits filed as inhibitors; note: nearly all actives have a fitted effect of over 20% in size
# Target sequence (P02791 2-175 limits assumed): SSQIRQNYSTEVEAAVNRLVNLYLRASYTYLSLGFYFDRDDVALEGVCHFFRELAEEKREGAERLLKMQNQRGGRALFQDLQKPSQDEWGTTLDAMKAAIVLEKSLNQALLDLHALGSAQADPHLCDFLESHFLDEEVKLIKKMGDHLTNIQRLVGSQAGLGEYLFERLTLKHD
#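 Read-out: endpoint 1-AMA fluorescence, excitation 380 nm and emission 535 nm, after compounds sit 10 min at room temperature with 10 uM horse-spleen apoferritin in 50% saturated 1-AMA/PBS. Values come from four-parameter Hill fits.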
# CBFb-RUNX1 inh – CBF-beta/RUNX1 interaction disruption; AlphaScreen CBFb-His/RUNX1-biotin binding, biochemical; Potency, µM (titrated, usually from 59.8 µM), usual class: inhibitors; 230,000 tested, under 10 active; AID 1477
#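 Bead-based AlphaScreen assay; binding partners His-tagged CBF-beta and biotinylated RUNX1 at 30 nM each. Compound exposure 15 min after a 20-min protein preincubation; bead step 90 min; all steps at room temperature.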
# Glioma ERSR ind – inducers of ER stress response in human glioma cells. U87-MG GRP78 promoter luciferase reporter, 16 h. Potency, µM, actives largely listed as activators. 420,000 compounds, 0.02% hits; note: series mostly up to about 76 µM; nearly all actives have a fitted effect of over 35% in size
#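 ERSR induction read as luciferase luminescence (Bright-Glo, 10 min at room temperature) in stably transfected human U87-MG glioma cells exposed to compounds for 16 h, using GRP78 as sensor.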
# ClpP mod – qHTS Assay for Activators of ClpP; ATP-dependent Clp protease proteolytic subunit (Bacillus subtilis (strain 168)), P80244; purified B. subtilis ClpP, FRET peptide cleavage, 20 min; Potency, µM (titrated, usually from 57.5 µM); 340,000 compounds, 1.9% hits; active = well fitted falling curve with a large enough effect; inconclusive = small, poorly fitted or top-dose-only effect; inactive = no such curve, though single readings can be large or run the other way; note: the source files actives as falling curves though it sought activators and does not explain the sign; nearly all actives have a fitted effect of over 65% in size
# Target sequence (P80244 whole entry, looked up): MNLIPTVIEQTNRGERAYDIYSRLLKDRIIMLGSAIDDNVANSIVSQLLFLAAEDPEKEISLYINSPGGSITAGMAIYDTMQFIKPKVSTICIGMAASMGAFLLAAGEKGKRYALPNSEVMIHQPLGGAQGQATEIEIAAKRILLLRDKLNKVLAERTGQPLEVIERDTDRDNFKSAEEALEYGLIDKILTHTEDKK
#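 FRET quenching reversal measured ClpP activation: 10 microg/mL B. subtilis ClpP at pH 8 with the FRET-FV decapeptide, read at 430 nm after 320 nm excitation. The 20-min minus 0-min signal was scaled between DMSO/no-enzyme wells and ADEP (5.8 microM final).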
# N370S GC mod – inhibits or activates N370S mutant glucocerebrosidase | 330,000 compounds, 0.092% hits | N370S GC spleen homogenate, 4MU-glucoside fluorescence | Potency, µM (titrated, usually from 59.4 µM), hits mostly inhibitors
# a7 integrin act – activates integrin-mediated alleviation for muscular dystrophy; alpha7betagal myoblasts, beta-gal FDG fluorescence, 48 h; Potency, µM (highest dose often 38.3 µM), actives largely listed as activators; 350,000 compounds, 0.064% hits; note: nearly all actives have a fitted effect of over 60% in size
#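 alpha7betagal+/- myoblasts (passage 13, 250/well) treated 48 h at 37C with compounds at 1:260 dilution of DMSO stock. Lysed, then beta-galactosidase activity read as FDG fluorescence (ex 480/em 540) after 30 min, with pre-read for autofluorescence.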
# Numbers stand for hits; - = inactive; ? = inconclusive; . = no result shown; [ ] = dose if it differs, or a comment. This is one part of a sample in which hits are shown more often than they occur. Unless noted, calls come from the whole dose curve; as a rule, active = well fitted curve in the direction sought with a large enough effect; inconclusive = small, poorly fitted or top-dose-only effect, or another doubt; inactive = no such curve, though single readings can be large; an effect the other way counts as inactive or inconclusive.
SMILES,Apoferritin bind,CBFb-RUNX1 inh,Glioma ERSR ind,ClpP mod,N370S GC mod,a7 integrin act
Cc1ncc2c(c1CNC(=O)c1ccc3c(c1)OCO3)CCN(C(=O)c1ccoc1)C2,.,.,-,.,.,.
O=C(CNC(=S)NC(=O)c1ccc(Cl)cc1)c1ccccc1,-,-,-,28µM,-,-
Cc1ccc(-c2nnc3c4ccccc4c(C)nn23)cc1S(=O)(=O)N1CCN(CCO)CC1,-,-,-,?,16µM,-
Cc1c(C(=O)N2CCC2)oc2c(F)cccc12,.,.,-,13µM,.,-
Cc1ccc(-c2nc(NC(=O)CSc3nnc(C)s3)ns2)cc1,-,-,-,-,-,-
[O-][n+]1ccccc1SSc1cccc[n+]1[O-],.,.,-,.,.,.
O=C(COC(=O)c1n[nH]c2ccccc12)NC(=O)NCc1ccco1,?,-,-,31.6µM,-,-
COc1cc(OC)c2c(C)cc(=O)oc2c1C(CCN1CCN(c2ccccc2)CC1)c1ccc2c(c1)OCO2 (stereo not drawn),-,?,-,31.6µM,-,-
C=C1C=C(C(F)F)n2ncc(C(=O)NCc3ccccc3OC)c2N1,.,.,-,-,.,.
COc1ccc(-c2cc(C(F)F)n3ncc(C(=O)N4CCN(C)CC4)c3n2)cc1,-,-,-,25µM,-,-
O=C1CC2(CCN(C(=O)c3ccccc3Br)CC2)Oc2ccccc21,.,.,-,28.2µM,-,-
O=C(c1cc2c(s1)-c1ccccc1OC2)N1CCc2ccccc2C1,-,-[2.36 µM],-,-,-,-
CCOc1ccc(-c2csc(NC(=O)CSC3=NC(=O)CN3C(C)=O)n2)c2ccccc12,-,-,-,-,-,?
COCCNC(=O)CSc1ccc(-c2nc3ccccc3[nH]2)cn1,-,.,-,-,-,-
COc1ccc(-c2n[nH]c(=S)o2)c(OC)c1,-,-,-,25.1µM,-,-
CCOC(=O)c1cnc2c(ccc3ccccc32)c1NCCO,-,-,-,28µM,-,-
O=C(OC1CCCCC1)c1cc2ccccc2oc1=O,-,.,-,.,?,-
COc1cc(NC(=O)c2cc3cccc(OC)c3o2)cc(C(=O)Nc2cccc(C(F)(F)F)c2)c1,-,-,-,25µM,-,-
CSc1nnc(CNC(=O)c2cccc3ccccc23)n1-c1ccccc1C,.,.,-,.,.,.
CC(=O)c1ccc(F)c(-c2cc(C)cc3c2OC(CNC(=O)c2cnc4ccccn4c2=O)C3)c1 (stereo not drawn),.,.,-,.,.,.
Cc1ccc(S(=O)(=O)N2CCC(C(=O)NCCc3ccccn3)CC2)cc1,-,-,-,22µM,-,-
O=C(NCCc1ccccn1)C1CC12CCN(C(=O)c1ccc(F)cc1Cl)CC2 (stereo not drawn),.,.,-,.,.,.
COCCCNCCCOc1ccc(C(C)(C)c2ccccc2)cc1,?,-,-,-,-,-
O=C(Nc1ccc(NC(=O)c2ccc3c(c2)OCCO3)cc1)c1ccccc1,-,.,-,.,-,-
CC(c1ccc(N(C)C)cc1)c1ccnc2ccccc12 (stereo not drawn),.,.,-,-,.,.
SMILES,Apoferritin bind,CBFb-RUNX1 inh,Glioma ERSR ind,ClpP mod,N370S GC mod,a7 integrin act
CCC1(C)Cc2c(c(=O)n(-c3ccccc3)c3ncnc(N)c23)CO1 (stereo not drawn),-,-,-,16µM,-,-
CC(C)[C@H](NC(=O)c1ccccc1Cl)C(=O)OCc1cc([N+](=O)[O-])cc2c1OCOC2,-,-,-,22µM,-,-
c1ccc(-c2cc(-c3nc4ccccc4[nH]3)c3ccccc3n2)cc1,-,-,-,17.8µM,-,?
CCCNC1=C(C)C(=O)CC1,-,-,-,32µM,-,-
COc1ccccc1C(C)NCC(=O)Nc1ccccc1C(F)(F)F (stereo not drawn),-,-,-,18µM,-,-
Cc1cc(C)n(C(=O)c2ccccc2[N+](=O)[O-])n1,-,-,-,35.5µM,-,-
COc1cc(=O)n2c(c1C(=O)N(C)C(C)c1ccco1)CCN(C(=O)c1ccc(C(C)=O)cc1)CC2 (stereo not drawn),.,.,-,.,.,.
COc1ccc2[nH]cc(CCNc3nc(-c4ccoc4)nc4ccccc34)c2c1,-,.,-,.,16µM,.
CC(C(O)c1ccccc1)N(C)CCOC(c1ccccc1)c1ccccc1 (stereo not drawn),.,.,-,.,.,.
O=c1[nH]cnc2nc(-c3ccccc3)c(-c3ccccc3)nc12,-,-,-,28.2µM,?,-
COc1ccc(/C=N\NC(=O)c2ccccc2Br)cc1COc1ccc(F)cc1,-,.,-,-,-,-
COCC1CCCN(c2nc(CN3CCN(C(=O)c4ccco4)CC3)nc3ccccc23)C1 (stereo not drawn),.,.,-,.,.,.
O=c1oc2ccccc2cc1-c1nc(-c2ccccc2)no1,-,-,-,28µM,-,-
COc1ccc2[nH]cc(CCNc3nc(-c4ccc(N(C)C)cc4)nc4ccccc34)c2c1,.,.,-,.,?,.
Cc1ccc(S(=O)(=O)c2nc(-c3ccccc3Cl)oc2N2CCCCCC2)cc1,-,.,.,18µM,.,.
N#Cc1cc(-c2ccc(Cl)cc2)cn(Cc2c(Cl)cccc2Cl)c1=O,-,-,-,25.1µM,-,?
O=C(NCCCN1CCOCC1)c1cc2ccccc2oc1=O,-,-,-,28µM,-,-
CCCN1C2CCCC1CC(NC(=O)c1cccc([N+](=O)[O-])c1)C2 (stereo not drawn),-,.,-,28µM,-,10µM
Cc1nc(NCc2cnn(C)c2C)sc1-c1ccn(CC2COc3ccccc3O2)n1 (stereo not drawn),.,.,-,.,.,.
COc1ccc(C2C(C(=O)N3CCOCC3)=C(C)NC3=C2C(=O)CC(C)(C)C3)c(OC)c1 (stereo not drawn),-,-,-,16µM,-,-
O=C(NC12CC3CC(CC(C3)C1)C2)c1ccc(Br)o1,?,.,-,.,-,-
COc1ccccc1C1CN(Cc2cn(C)nc2C)Cc2ccccc2O1 (stereo not drawn),.,.,-,.,.,.
NS(=O)(=O)c1cccc(NC(=O)CSc2nc3ccc(Cl)cc3[nH]2)c1,-,-,-,14.1µM,-,-
Cc1cccc(NCc2ccc([N+](=O)[O-])s2)c1,16µM,.,-,-,-,-
CC(C)c1ccc(S(=O)(=O)c2n[nH]n3c2nc(=O)c2ccccc23)cc1,-,-,-,25.1µM,-,-
CC(=O)NC(Cc1cccc(C)c1)C(=O)NC1CCN(c2ncccc2[N+](=O)[O-])CC1 (stereo not drawn),-,-,-,16µM,-,-
O=C(Nc1cccc(-c2cc3ccccc3oc2=O)c1)c1ccc(Br)o1,-,-,-,35µM,-,-
